Test results reported in the supplement of paper PMC10681739.

Assays:
ETS1 [1] = target: T1, ETS1 (UniProt P14921); experiment: ETS1 binding intensity (PBM fluorescence), ETS1 alone (arbitrary fluorescence units); higher = stronger binding; details: ETS1 concentration 1 nM; RUNX1 concentration 0 nM
T1 sequence: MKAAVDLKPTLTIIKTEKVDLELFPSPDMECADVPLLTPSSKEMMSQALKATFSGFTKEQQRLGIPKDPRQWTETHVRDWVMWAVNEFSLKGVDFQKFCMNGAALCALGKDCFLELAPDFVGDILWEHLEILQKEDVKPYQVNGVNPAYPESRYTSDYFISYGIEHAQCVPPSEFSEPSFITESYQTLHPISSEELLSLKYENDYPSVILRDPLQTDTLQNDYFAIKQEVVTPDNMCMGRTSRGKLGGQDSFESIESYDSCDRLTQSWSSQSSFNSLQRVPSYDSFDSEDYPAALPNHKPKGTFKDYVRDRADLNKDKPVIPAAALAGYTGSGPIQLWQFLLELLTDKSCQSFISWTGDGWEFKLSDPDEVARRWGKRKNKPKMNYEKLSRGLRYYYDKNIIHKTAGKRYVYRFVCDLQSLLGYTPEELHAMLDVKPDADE

ETS1 [2] = target: T1, ETS1; experiment: ETS1 binding intensity (PBM fluorescence) in presence of RUNX1, normalised to ETS1-only experiment (arbitrary fluorescence units); higher = stronger binding; details: ETS1 concentration 1 nM; RUNX1 concentration 25 nM

| Sequence | ETS1 binding intensity (ETS1 [1]) | ETS1 binding intensity (ETS1 [2]) |
| --- | --- | --- |
| TGTGAGAAGCCGGATCCTGTGGTGACCCAGTGGCCT | 409 | 479 |
| GACTGCGCCGGACGCGCCAGCCCTGCGGGATGACGT | 650 | 801 |
| GGAGGAAGGCAGGAAAGAAAGAGGTGGTTTCGGCAC | 605 | 762 |
| CTAAGTGCTCTTCCTGCCAACCTGTGGGCGCCTGGC | 559 | 686 |
| TGCACTCCACTTCCCCTCGCCCGCAGTGAGCAGTCA | 426 | 450 |
| ACACCGCTCAGGAAGACAAAGCCACACCTCACACCA | 443 | 358 |
| GTCGTGTTTGGCTTCCTGTGGGCACGCCTGCGTAGC | 589 | 516 |
| GGGCCCCCGGAAAGAGCTTTGACCGCTCGAGCCTGC | 456 | 489 |
| TACCACCTCAGGATGTCTGAACCACATGCAAGCAGG | 439 | 571 |
| AGGCGAAGGATGACTTCCTGCGGCACTACACAGTGT | 610 | 656 |
| GGCTTGATTGAACGAGGATGTGGTTCTTGGGTGGGA | 686 | 1770 |
| TAAACGTCAGCTTCCTTTGTGGCTTACCCTCCCGCC | 495 | 582 |
| TAACTTGAACTTCCTTTTGACCACCTGTACGGTATA | 497 | 462 |
| CCAGCCTCCCCTTTCCTGTCTGTGGCAGGAGCGTGC | 505 | 512 |
| GGTTTCACTTCCTGCGTTGGGCCTTGTGGCCTCCTT | 783 | 787 |
| TCAAGAGGGTGTGGAGGAAGTGGGTTACAAGCACTT | 1450 | 1940 |
| GCTTCGTTTCCCGCCGGGGCTCACCGCGCCCCCCTA | 621 | 615 |
| GGGGGAATGTAGGAAGTATCATCGCCCACAAGAAAG | 644 | 807 |
